Reference: PubChem BioAssay (Tox21)
“And” between values parts separate entries of the source, which are not always exact repeats. Identical values can stand only once. Results filed as inconclusive are left out. More than one record can exist for a structure, and the calls need not agree. The source made the active and inactive calls. Calls come from the whole dose curve; as a rule, active = well fitted cell-killing curve with a large enough effect in the repeat runs; inconclusive = weak or mixed curves; inactive = flat fitted curve, though single readings scatter.

Test: qHTS RealTime-Glo MT Cell Viability Assay in HepG2 cells - 32 hour (AID 1224877); note: nearly all actives have a fitted effect of over 55% in size
Conditions: RealTime-Glo luminescence; series mostly up to 76.8 µM; activity change, negative = cytotoxic: at the top concentration
From the text: U.S. Tox21 Program National Center for Advancing Translational Sciences [NCATS] NIH Chemical Genomics Center [NCGC] U.S. Environmental Protection Agency [EPA] National Institutes of Environmental Health Sciences [NIEHS] National Toxicology Program [NTP] U.S. Food and Drug Administration [FDA] Tox21 Assay Overview: Measure of cell viability is critical in the cell-base assay. Analysis of cell viability is necessary for the characterization of cell responses to cytotoxic drugs and environmental stress. A RealTime-Glo MT Cell Viability Assay to monitor cell viability in real time of continues cell culture during 40 hours of compound treatment was used to screen Tox21 10K library compounds in HepG2 cells. The RealTime-Glo MT Cell Viability Assay is a nonlytic, homogeneous, bioluminescent method to measure cell viability in real time using a simple, plate-based method. The assay involves adding NanoLuc luciferase and a cell-permeant prosubstrate to cells in culture. Viable cells reduce the proprietary prosubstrate to generate a substrate for NanoLuc luciferase. This substrate diffuses from cells into the surrounding culture medium, where it is rapidly used by the NanoLuc Enzyme to produce a luminescent signal. The signal correlates with the number of viable cells, making the assay well suited for cytotoxicity studies.
Tox21 Assay Protocol Summary: The mixture of HepG2 cell suspension and reagents were dispensed at 600cells/6 ul/well in 1536-well tissue culture treated black solid bottom plates using a Multidrop dispenser. After the assay plates were incubated at a 37 C/5% CO2 incubator for 5 hours, 23 nL of compounds dissolved in DMSO, positive and negative controls was transferred to the assay plate by a pintool work station. The plates were incubated at 37 C for 40 hours. The luminescence intensity were measured at 0h, 8h, 16h, 24h, 32h and 40h time points using ViewLux plate reader during compound treatment.
% is set by controls: 0 for no effect and ±100 for the full control effect; potency is the fitted concentration of half-maximal effect.

| Compound | activity change, negative = cytotoxic | Potency |
| --- | --- | --- |
| CCOP(=S)(OCC)SCS(=O)(=O)C(C)(C)C | -10.5% (inactive) |  |
| Nc1ccccc1C(=O)Oc1ccc2ccccc2c1 | -5.82% (inactive) |  |
| BrC(Br)C(Br)(Br)Br | -12% (inactive) |  |
| S=C(SSC(=S)N1CCCCC1)N1CCCCC1 |  | 0.213 µM (active) |
| CCCCCCCCCCCCCCC(Br)C(=O)O (stereo not given) | -24.7% (inactive) |  |
| CN(CCCC(=O)c1cccnc1)N=O | 13.1% (inactive) |  |
| CC(Cc1ccc(C(C)(C)C)cc1)CN1C[C@@H](C)O[C@@H](C)C1 (stereo not given in full) | -10.2% (inactive) |  |
| Cc1cc(C(F)(C(F)(F)F)C(F)(F)F)ccc1NC(=O)c1cccc(I)c1C(=O)NC(C)(C)CS(C)(=O)=O | -10% [at 35.3 µM] (inactive) |  |
| NC(=O)c1ccc(N)nc1 | -4.01% (inactive) |  |
| C[C@]12CC[C@@H]3c4ccc(OC(=O)N(CCCl)CCCl)cc4CC[C@H]3[C@@H]1CC[C@@H]2O | -3.52% [at 35.3 µM] (inactive) |  |
| CCCCN(CCCC)C(=S)[S-].CCCCN(CCCC)C(=S)[S-].[Zn+2] |  | 24.5 µM (active) |
| CCc1nn(C)c(C(=O)NCc2ccc(C(C)(C)C)cc2)c1Cl | -15.4% (inactive) |  |
| COCC(=O)N(c1c(C)cccc1C)[C@H](C)C(=O)OC | 3.27% (inactive) |  |
| CCN | 1.99% (inactive) |  |
| CCSC(C)CC1CC(=O)C(/C(CC)=N/OC/C=C/Cl)=C(O)C1 (stereo not given) | -8.28% [at 35.3 µM] (inactive) |  |
| O=c1ssc(Cl)c1Cl |  | 21.9 µM (active) |
| Oc1c(Br)c(Br)c(Br)c(Br)c1Br | -6.32% (inactive) |  |
| BrCC(Br)c1ccccc1 (stereo not given) | -4.58% (inactive) |  |
| O=c1[nH]c2ccccc2n1C1CCN(CCCC(c2ccc(F)cc2)c2ccc(F)cc2)CC1 |  | 34.7 µM (active) and inactive |
| CC1(C)C(/C=C(\Cl)C(F)(F)F)C1C(=O)OC(C#N)c1cccc(Oc2ccccc2)c1 (stereo not given) | -1.82% (inactive) |  |

| Compound | activity change, negative = cytotoxic | Potency |
| --- | --- | --- |
| CC(C)Oc1cccc(NC(=O)c2ccccc2C(F)(F)F)c1 | -0.329% (inactive) |  |
| COc1ccc([N+](=O)[O-])cc1O | -0.132% [at 35.3 µM] (inactive) |  |
| CC(C)CCCCCOC(=O)c1ccccc1C(=O)OCCCCCC(C)C | -10.2% (inactive) |  |
| Fc1ccc(Oc2ccnc3cc(Cl)cc(Cl)c23)cc1 | -19.2% (inactive) |  |
| O=[N+]([O-])c1cc(C(F)(F)F)c(Cl)c([N+](=O)[O-])c1Cl |  | 21.9 µM (active) |
| Cl/C=C\CCl | -5.73% (inactive) |  |
| ClC1=C(Cl)[C@]2(Cl)[C@H]3[C@H]([C@H]4C=C[C@H]3C4)[C@@]1(Cl)C2(Cl)Cl | -7.2% (inactive) |  |
| [Hg+2].[I-].[I-] |  | 11 µM (active) |
| Nc1ccc(Cl)cc1C(=O)c1ccccc1 | -4.44% (inactive) |  |
| CN(C)CCc1c[nH]c2ccc(O)cc12 | -1.25% (inactive) |  |
| CC(C)CC(C)N (stereo not given) | 0.57% (inactive) |  |
| CC(=O)c1cc(C(C)(C)C)cc2c1CCC2(C)C | -1.62% (inactive) |  |
| c1ccc(OCC2CO2)cc1 (stereo not given) | 1.47% (inactive) |  |
| N#Cc1ccc(O)cc1 | 3.98% (inactive) |  |
| [Cl][Sb]([Cl])[Cl] | -16.4% (inactive) |  |
| O=C1c2ccccc2C(=O)C1C(=O)C(c1ccccc1)c1ccc(Cl)cc1 (stereo not given) | -18.5% (inactive) |  |
| CCCCCCCCCCCCCCCC[N+](C)(C)C |  | 43.6 µM (active) and 23.9 µM (active) |
| c1ccc2c(c1)OCC(C1=NCCN1)O2 (stereo not given) | -14.8% [at 35.3 µM] (inactive) |  |
| N#CC(Cl)Cl | 15.1% (inactive) |  |
| CC(C)(C)OO | 6.26% (inactive) |  |
